# In all, about 150,000 compounds went through this assay and about 540 (0.36%) showed an effect of 50% or more. Shown is part of a subset that was picked to be rich in strong results.
# Test system: Plasmodium falciparum
# Assay: Primary screen in NF54 nanoGlo assay, in single point, at 2uM, 72h; a lower Z score goes with more inhibition
# Type: functional, Erythrocyte
# Conditions: timepoint 72 hour
SMILES,% Inhibition,Z score
O=c1[nH]c2cc(Cl)c(S(=O)(=O)Cl)cc2[nH]1,69%,-7.82
Cc1ccsc1-c1noc([C@@H]2COCCN2C)n1,87%,-14.98
O=C(c1cc(-c2ccco2)n[nH]1)N1CCC(N2CCC(Oc3ccccc3F)CC2)CC1,59%,-4.88
O=C(NCCN1CCC[C@H](CO)C1)c1cccc(-c2ccc3occc3c2)c1,-3%,0.37
Cc1nc(-n2cnnc2)ccc1-c1cc(O)cc(CC[C@H]2CCCCN2)c1,-7%,0.8
Cc1ccc(S(=O)(=O)Nc2c(S(=O)(=O)c3ccc(C)cc3)c3nc4ccccc4nc3n2C[C@H]2CCCO2)cc1,48%,-4.28
COc1ccc(NC(=O)c2sc3nc(C)c(C(=O)Nc4ccc(C)cc4C)c(-c4ccccc4Cl)c3c2N)cc1,38%,-3.76
O=C(NCCOc1ccccc1)c1ccc(C(=O)NCCOc2ccccc2)s1,56%,-0.3
CCn1cc(-c2cccc(C(=O)N[C@@H](C)c3nc(C)sc3C)c2)cn1,-4%,0.85
CC[C@@H](c1nc(-c2ccc(-n3nc(C)cc3N)cc2)no1)n1cccn1,-2%,0.32
O=S(=O)(CCCOc1ccccc1)NC[C@H]1CCCN1c1ccccc1,-13%,2.45
Cc1ccccc1C(=O)N(Cc1ccc(F)cc1)c1cccc(CC(=O)NCCN2CCCC2)c1,6%,-0.6
COCC(=O)Nc1cc(C2CC2)nn1-c1nc(C)cc(=O)[nH]1,4%,-0.78
O=C1N[C@H]2C[C@@H](C(=O)NC[C@H]3O[C@H](CCOc4cc(-c5ccccc5)ccc41)CC[C@@H]3O)N(Cc1ccc(Cl)c(F)c1)C2,37%,-4.16
CC(C)(C)c1cc(CN2CCN(S(N)(=O)=O)CC2)n[nH]1,72%,-0.86
O=C(Cc1ccc(N(Cc2cccc(F)c2)C(=O)C2CCCC2)cc1)NCCN1CCCCC1,59%,-9.89
Cc1nc(C)c(C(=O)OCc2cccc3cccnc23)s1,-18%,3.51
C[C@H]1CCCN(c2nc(-c3ccccn3)nc3ccccc23)C1,96%,-9.05
Cc1cc(C)c(S(=O)(=O)N2CC[C@H](n3cccn3)C2)s1,-1%,0.1
COc1cccc(N2CCC(N3CCC4(CC3)CNC(=O)O4)CC2)c1,-2%,0.35
NC(=NCc1ccc(Cl)cn1)N1CCN(c2nccs2)CC1,-4%,0.42
C=CCOCC(O)CN(Cc1c(-c2ccccc2)noc1N1CCCCC1C)CC1CCCO1 (centres undefined),30%,-0.88

SMILES,% Inhibition,Z score
Cc1cccc(N2CCN(C(=O)c3cn4c(n3)COCC4)CC2)c1C,-8%,1.36
Cc1ccn2c(C(=O)NCc3cc(F)ccc3C)nnc2n1,-17%,3.23
Cc1n[nH]c(C)c1CCCNC(=O)[C@@H]1Cc2ccccc2CN1C,-7%,1.24
COc1ncc(C(=O)NCCCn2ccnc2)cn1,-14%,1.29
C[C@@H](C(=O)Nc1c(F)cccc1F)N1CCC(NS(=O)(=O)c2cccs2)CC1,-7%,0.81
Cc1c(-c2nn(-c3ccccc3)c(-c3cnn(C)c3C)c2Cl)cnn1C,39%,-4.45
O=C(NCCN1CCCC1)c1ccc(-c2c(-c3ccc(F)cc3)ncn2C2CCCC2)o1,5%,-0.8
COc1ccc2cc3n(c2c1)C[C@@](C)(C(=O)NC1CCCCCC1)N(CCN1CCCCCC1)C3=O,2%,-0.31
Cc1cccc(-n2c(=O)[nH]c3nc(NCCN(C)C)ncc3c2=O)c1C,50%,-0.77
COc1cc(Cl)c(CNC(C)(C)CO)cc1OC,4%,-0.67
Cn1cnnc1CNC[C@H](O)c1ccc(Cl)cc1,-8%,1.54
O=C(Nc1ccc(Cl)c(N2CCCS2(=O)=O)c1)NC1CCOCC1,-13%,1.52
COc1cc(C(=O)Nc2scnc2C)cc(OC)c1OC,45%,0.11
O=C(COc1ccc(Cl)cc1)N1CC[C@H](Oc2ccc3ccccc3n2)C1,-18%,3.35
FC(F)(F)c1cccc(-c2cc(-c3csc(-c4ccccc4)n3)on2)c1,1%,-0.12
C[C@@H](O)[C@@H]1NC(=O)[C@@H](Cc2c[nH]c3ccccc23)NC1=O,5%,-1.07
COc1ccccc1N(CC(=O)N[C@H](C)c1ccccc1)S(=O)(=O)c1ccc(C)cc1,1%,-0.13
Oc1nc(-c2cccnc2)sc1-c1ccccc1,-2%,0.32
COc1cc(OC)cc(C(=O)Nc2ccc3nc(N4CCC(C)CC4)cc(C)c3c2)c1,58%,-3.66
O=c1c2cnc(N3CCc4ccccc4C3)nc2ccn1-c1ccc(Cl)c(Cl)c1,-8%,1.01
c1ccc2c(c1)CCCC2N1CCCC(Cn2cncn2)C1 (centres undefined),-9%,1.31
COC1(C)CC(N(C)C(=O)[C@@H]2Cc3cncn3C(=O)N2)C1(C)C (some centres undefined),-3%,0.52

SMILES,% Inhibition,Z score
Cc1ccc(S(=O)(=O)c2c(NS(=O)(=O)c3ccc(Cl)cc3)n(-c3cc(C)cc(C)c3)c3nc4ccccc4nc23)cc1,-6%,0.5
COC(=O)c1cc(OC)ccc1-c1cccc(C(=O)N2CCNC[C@@H]2C)c1,-17%,1.67
O=C(CCn1cnc2cc(-c3noc(-c4ccccn4)n3)ccc21)N1CCOCC1,-9%,1.86
CNS(=O)(=O)CC1CCCN1CC1CCC(C)O1 (centres undefined),-5%,0.75
O=C1CCCCN1CCC(=O)N1CCc2onc(-c3cccc4ccccc34)c2C1,-1%,0.1
Cc1cnc(C(=O)NC2CCCCCCC2)cn1,18%,-2.33
O=C(Cc1ccc(N(Cc2cccc(F)c2)C(=O)c2cccc(F)c2)cc1)NCCN1CCCCC1,57%,-2.67
CC(NC(=O)N(C)CC1CCCO1)c1ccc(N2CCOCC2)cc1 (centres undefined),-3%,0.42
COC[C@H]1CCCCN1C(=O)c1ccnc(C2CCCC2)n1,7%,-1.03
Cc1n[nH]c(=O)c2c1cnn2-c1ccc(F)cc1,20%,-2.53
C[C@@H](C(=O)NC(C)(C)c1noc(C(N)=O)n1)c1ccccc1,2%,-0.23
O=C(CCN1C(=O)CCC1=O)Nc1cccc(S(=O)(=O)N2CCCCC2)c1,-4%,0.89
CCN(CC)CCN(CC)C(=O)c1cccc(-c2ccc(C)nc2N)c1,-7%,0.71
Cn1cccc1CCC(=O)NCCc1noc(C2CC2)n1,-5%,0.69
COc1ccc(C(=O)C[n+]2cc(-c3ccc(OC)cc3)n3c2CCCC3)cc1,65%,-8.89
N#C[C@@H](C(=O)NCc1ccccc1)c1nc2ccccc2s1,-2%,0.39
Clc1cnn(CCN2CCc3onc(-c4cccc5ccccc45)c3C2)c1,-5%,0.7
O=C(c1cccc(C(=O)N2CCN(C(c3ccccc3)c3ccccc3)CC2)c1)N1CCN(C(c2ccccc2)c2ccccc2)CC1,54%,-11.5
CC(C)(C)OC(=O)N1CC(OC(=O)CC2(CS(C)(=O)=O)CC2)C1,-13%,1.78
COCC(C)(C)c1noc(-c2ccc(C(F)(F)F)c(=O)[nH]2)n1,-6%,0.62
COC1CCC(CCNCc2ccccc2)CC1 (centres undefined),-15%,2.25
CN(C(=O)CC1(C(=O)O)CCC1)[C@H]1CCOc2ccc(Br)cc21,1%,-0.26

SMILES,% Inhibition,Z score
CC(C)C(=O)NCC(=O)N1CC[C@@]2(CCCN(CCCc3ccccc3)C2)C1,-7%,1.41
O=C1N[C@H]2CC[C@@H]1CN(C(=O)c1cccc(-c3ccc4nccc(O)c4c3)c1)C2,-3%,0.64
Cn1ncc2c1CCC[C@@H]2NCCc1ccccc1O,-5%,0.59
C[N+]12CCCCC1C(OC(=O)C1(c3ccccc3)CCCC1)CCC2 (centres undefined),63%,-6.6
CC1CCN(c2nccnc2Oc2ccc(C(=O)NCc3ccccc3Cl)cc2)CC1,67%,-10.64
c1ccc(COC[C@H](Nc2ncnc3ccccc23)c2ccccc2)cc1,-12%,1.08
CCc1nc(C#N)cc(N2CCC[C@@H]2CS(C)(=O)=O)n1,-2%,0.21
Cc1cc(C)c(-c2ccc(C(=O)N(C)CCn3ccnc3C)cc2)cc1C,-5%,0.69
Clc1ccccc1OCCn1nc(C2CC2)nc1C1CC1,2%,-0.37
CCOc1ccc2nc(CN(C)[C@@H]3CCCC[C@@H]3O)ccc2c1,-18%,1.9
Cc1ccc(S(=O)(=O)c2c(N)n(-c3ccc4c(c3)OCCO4)c3nc4ccccc4nc23)cc1,6%,-0.5
FC(F)(F)c1ccnc(Nc2ccc3c(c2)OCO3)n1,-4%,0.56
Brc1ccc(-c2csc(Cc3nc(-c4ccc(Br)cc4)cs3)n2)cc1,-3%,0.3
Cc1cccc(CN2CCN(C(=O)c3cc(C)nc(N)n3)[C@@H](C)C2=O)c1,-2%,0.2
CCN(CC)C(=O)c1cnc2snc(C)c2c1N1CCC(C(=O)Nc2cc(F)ccc2F)CC1,6%,-0.96
Cc1nn(C(C)(C)C)c2nc(C3CC3)cc(C(=O)N(C)Cc3cccc(C#N)c3)c12,-7%,1.44
CC(NS(=O)(=O)N(C)C(C)C)C1CCCO1 (centres undefined),-8%,1.17
O=C(Nc1cnc2ccccc2c1)c1ccccc1C(=O)c1ccc(F)cc1,93%,-10.24
CCOC(=O)c1nc(NCC2CCN(Cc3ccccc3F)CC2)c2ccccc2n1,-6%,1.09
C/C=C(\C)C(=O)N1CCC(N2CCC(C(=O)N3CCCC3)CC2)CC1,-12%,1.74
CN1CCCN(c2nc(C(F)(F)F)nc3cc4c(cc23)OCO4)CC1,-8%,1.28

# From ChEMBL document CHEMBL4888484, “Replenishing the malaria drug discovery pipeline: Screening and hit evaluation of the MMV Hit Generation Library 1 (HGL1) against asexual blood stage Plasmodium falciparum ,using a nano luciferase reporter read-out” (2022)
